# The entries come from a sample that favours hits as a whole.
# IDE exosite FP – insulin-degrading enzyme (human) exo-site inhibition. P14735. z-score at 20 µM. 17,000 tested, 6.3% active. purified IDE, FL-6b probe fluorescence polarization; active compounds read low;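 active = z-score of -3 or lower, meaning strong loss of probe binding signal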;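 note: His-tagged human IDE residues 42-1019 made in E. coli with 30 nM FL-6b probe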
# Target sequence (P14735 42-1019 limits assumed): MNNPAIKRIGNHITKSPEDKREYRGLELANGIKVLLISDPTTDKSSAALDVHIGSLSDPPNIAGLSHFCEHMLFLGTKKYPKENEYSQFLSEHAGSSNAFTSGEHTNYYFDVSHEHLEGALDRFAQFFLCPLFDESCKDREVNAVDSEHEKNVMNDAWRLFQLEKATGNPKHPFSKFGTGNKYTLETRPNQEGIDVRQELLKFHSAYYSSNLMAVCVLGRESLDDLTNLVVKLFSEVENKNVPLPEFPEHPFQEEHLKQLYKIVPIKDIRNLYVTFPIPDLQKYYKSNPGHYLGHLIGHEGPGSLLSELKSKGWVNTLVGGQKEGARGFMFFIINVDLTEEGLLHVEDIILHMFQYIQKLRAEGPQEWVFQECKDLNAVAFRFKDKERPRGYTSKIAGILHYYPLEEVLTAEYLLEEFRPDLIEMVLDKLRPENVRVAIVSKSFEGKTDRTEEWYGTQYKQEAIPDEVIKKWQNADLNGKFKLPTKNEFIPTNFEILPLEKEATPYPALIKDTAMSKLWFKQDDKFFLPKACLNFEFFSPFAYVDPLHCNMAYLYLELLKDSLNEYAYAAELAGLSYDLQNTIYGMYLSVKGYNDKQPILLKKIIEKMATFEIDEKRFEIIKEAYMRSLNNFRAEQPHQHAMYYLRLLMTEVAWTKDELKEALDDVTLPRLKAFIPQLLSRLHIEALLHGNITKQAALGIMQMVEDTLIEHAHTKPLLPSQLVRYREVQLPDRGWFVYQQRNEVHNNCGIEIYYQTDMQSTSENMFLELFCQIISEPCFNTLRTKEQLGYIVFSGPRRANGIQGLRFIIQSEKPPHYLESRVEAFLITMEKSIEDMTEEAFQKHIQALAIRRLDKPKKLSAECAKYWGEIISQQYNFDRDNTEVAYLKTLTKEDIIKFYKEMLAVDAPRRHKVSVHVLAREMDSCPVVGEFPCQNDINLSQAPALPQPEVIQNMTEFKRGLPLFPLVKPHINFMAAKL
# * marks the source's active call; other numbers are inactive results.
SMILES,IDE exosite FP
COc1cccc(C(=O)Nc2ccc3c(c2)C(=O)N(C)[C@H]2CC[C@@H](CC(=O)N[C@H](C)c4ccccc4)O[C@@H]2CO3)c1,-3.58*
O=C(c1ccc(F)cc1)N1CC(=O)N2[C@@H](CO)[C@H](c3ccc(C#CC4CC4)cc3)[C@@H]2C1,-0.685
COc1ccccc1NC(=O)N1CCCCN2[C@H](CO)[C@H](c3ccc(-c4cccc(C#N)c4)cc3)[C@H]2C1,-1.06
Cc1ccccc1-c1ccc([C@H]2[C@H](CO)N3CCCCN(C(=O)Nc4ccc(F)cc4)C[C@@H]23)cc1,-2.45
O=C(NC1CCCCC1)N1CC(=O)N2[C@@H](CO)[C@H](c3ccc(-c4ccncc4)cc3)[C@@H]2C1,-0.00194
COc1ccc(-c2ccc([C@H]3[C@H](C#N)N(C(=O)C4CC4)[C@H]3CO)cc2)cc1,-0.559
Cc1ccccc1-c1ccc([C@H]2[C@H]3CN(C(=O)Nc4ccccc4)CCCCN3[C@H]2CO)cc1,0.801
O=C(CN1CCOCC1)N1CCCCN2[C@@H](CO)[C@H](c3ccc(-c4ccccc4F)cc3)[C@@H]2C1,-0.34
C[C@@H]1CCCCO[C@H](CN(C)C(=O)Nc2ccc(C(F)(F)F)cc2)[C@H](C)CN([C@H](C)CO)C(=O)c2cc(NS(=O)(=O)c3cn(C)cn3)ccc2O1,1.02
CN(C)C(=O)c1cccc(-c2ccccc2[C@H]2[C@@H](C#N)N(C(=O)C3CCCCC3)[C@H]2CO)c1,0.406
CO[C@@H]1CN(C)C(=O)c2cc(NS(=O)(=O)c3cccc(Cl)c3)ccc2OC[C@H](C)NC[C@H]1C,-0.264
CO[C@@H](CN(C)C(=O)Nc1ccc(Cl)cc1)[C@@H](C)CN(Cc1ccccc1Cl)[C@H](C)CO,1.55
O=C(CN1CCOCC1)N1CCCCN2[C@@H](CO)[C@@H](c3ccc(-c4ccccc4F)cc3)[C@@H]2C1,-5.08*
O=C(c1ccncc1)N1CCCCN2[C@H](C1)[C@@H](c1ccc(-c3ccccc3)cc1)[C@@H]2CO,-0.181
COc1ccc(NC(=O)N2[C@@H]3CNC[C@H]2C3c2ccc(-c3ccccc3C)cc2)cc1 (stereo partly specified),-4.56*
COc1cccc(C(=O)Nc2ccc3c(c2)C(=O)N(C)[C@@H]2CC[C@@H](CC(=O)N[C@@H](C)c4ccccc4)O[C@@H]2CO3)c1,0.594
COc1cccc(-c2ccccc2[C@H]2[C@@H](C#N)N(C(=O)c3ccccn3)[C@@H]2CO)c1,-0.393
CN(C)C(=O)c1ccc(-c2ccc([C@@H]3[C@@H](CO)N4CCCCN(S(C)(=O)=O)C[C@@H]34)cc2)cc1,2.52
COc1ccc2c3c(n(C)c2c1)[C@H](CO)N(C(=O)Nc1ccc(F)cc1)CC31CN(S(=O)(=O)c2cn(C)cn2)C1,0.383
O=C(c1cccnc1)N1CC(=O)N2[C@H](C1)[C@@H](c1ccc(-c3ccccc3F)cc1)[C@@H]2CO,-2.73
COc1ccc(-c2ccc([C@@H]3[C@@H](C#N)N(C(=O)C4CC4)[C@H]3CO)cc2)cc1,1.75
COCC(=O)N1CC2(CCN(Cc3ccccc3)CC2)c2c([nH]c3cc(OC)ccc23)[C@H]1CO,-0.769
CC(C)C#Cc1ccc([C@H]2[C@@H](C#N)N(C(=O)c3cccc(F)c3)[C@@H]2CO)cc1,-0.233
CC(C)C#Cc1ccc([C@@H]2[C@H](CO)N3CCCCN(C(=O)NC(C)C)C[C@@H]23)cc1,-0.179
CCCNC(=O)N1[C@@H](C#N)[C@@H](c2ccc(C#Cc3ccc(F)cc3)cc2)[C@@H]1CO,5.37
SMILES,IDE exosite FP
CC(C)NC(=O)N1CCCCN2[C@H](C1)[C@H](c1ccc(C#C[C@@H](C)O)cc1)[C@@H]2CO,1.23
CS(=O)(=O)N1CCCCN2[C@@H](CO)[C@H](c3ccc(C#Cc4ccccn4)cc3)[C@@H]2C1,-3.9*
O=C(NC1CCCC1)N1CC(=O)N2[C@H](C1)[C@H](c1ccc(-c3ccc(F)cc3)cc1)[C@@H]2CO,2.09
COc1ccccc1-c1ccc([C@H]2[C@@H](CO)N3CCCCN(S(=O)(=O)c4cn(C)cn4)C[C@H]23)cc1,-9.3*
COc1ccc(C#Cc2ccc([C@H]3[C@H](CO)N4CCCCN(C(=O)c5ccncc5)C[C@@H]34)cc2)cc1,2.11
C/C=C/c1ccc([C@@H]2[C@@H](CNC(=O)C3CCC3)N(C(=O)NCCC)[C@H]2CO)cc1,-0.296
COCC#Cc1ccc([C@@H]2[C@H](CO)N3C(=O)CN(C(=O)c4cccnc4)C[C@@H]23)cc1,2.03
COCC(=O)N1CC(=O)N2[C@@H](CO)[C@H](c3ccc(C#Cc4cccnc4)cc3)[C@@H]2C1,1.09
COCC#Cc1ccc([C@H]2[C@H](CO)N3CCCCN(C(=O)COC)C[C@@H]23)cc1,3.55
CC(C)NC(=O)N1CCCCN2[C@H](C1)[C@@H](c1ccc(C#Cc3ccccc3)cc1)[C@@H]2CO,-3.67*
N#C[C@@H]1[C@@H](c2ccccc2-c2ccccc2F)[C@H](CO)N1C(=O)C1CCOCC1,3.77
O=C(C1CCOCC1)N1CC(=O)N2[C@H](CO)[C@@H](c3ccc(C#CC4CC4)cc3)[C@@H]2C1,-0.176
Cc1noc(C)c1S(=O)(=O)N(C)C[C@H]1OCc2ccccc2-c2ccccc2C(=O)N([C@@H](C)CO)C[C@H]1C,-0.802
COc1ccccc1-c1ccc([C@@H]2[C@@H](CO)N3CCCCN(C(=O)CN4CCOCC4)C[C@@H]23)cc1,-6.52*
COc1cccc(-c2ccc([C@H]3[C@@H](CO)N4CCCCN(Cc5cncnc5)C[C@H]34)cc2)c1,-6.61*
O=C(Nc1cccc(F)c1)N1CC(=O)N2[C@H](C1)[C@@H](c1ccc(Br)cc1)[C@@H]2CO,-0.799
N#C[C@@H]1[C@H](c2ccc(C3=CCCCC3)cc2)[C@H](CO)N1C(=O)NC1CCCC1,2.04
COc1ccc2c3c([nH]c2c1)[C@H](CO)N(C(=O)C1CCOCC1)CC31CCN(S(C)(=O)=O)CC1,-1.75
O=C1CN(Cc2ccccc2)C[C@H]2[C@H](c3ccc(-c4ccccc4F)cc3)[C@H](CO)N12,-1.13
CN(C)C(=O)c1cccc(-c2ccc([C@@H]3[C@@H](CO)N4C(=O)CN(C(=O)C5CCCCC5)C[C@H]34)cc2)c1,3.19
COCC(=O)N1[C@@H](CO)[C@@H]2c3ccccc3NC[C@@H]21,2.78
COc1ccc(-c2ccc([C@H]3[C@H]4CN(CC5CCOCC5)CCCCN4[C@H]3CO)cc2)cc1,0.748
OC[C@H]1Nc2ccc(C#Cc3ccc(F)cc3)cc2[C@H]2[C@@H]1CCN2Cc1ccc2c(c1)OCO2,1.96
COc1cccc(-c2ccc([C@@H]3[C@H]4CN(C(=O)C5CCCCC5)CC(=O)N4[C@H]3CO)cc2)c1,-7.61*
COc1cccc(-c2ccc(C3[C@H]4CNC[C@@H]3N4C(=O)Nc3ccc(C(F)(F)F)cc3)cc2)c1 (stereo partly specified),2.09
SMILES,IDE exosite FP
O=C(NC1CCCCC1)N1CC2(C1)[C@H](c1ccccc1)[C@H](CO)N2CC1CCCC1,0.347
CC(=O)N(Cc1cccc(F)c1)C[C@@H]1[C@@H](c2ccccc2)[C@@H](CO)N1C(C)=O,0.412
C/C=C/c1ccc([C@@H]2[C@@H](CN(C)C(=O)CC)N(S(C)(=O)=O)[C@H]2CO)cc1,4.64
O=C(c1cccc(F)c1)N1CCCCN2[C@@H](CO)[C@@H](c3ccc(/C=C/c4ccccc4)cc3)[C@@H]2C1,2.44
O=C(c1ccncc1)N1CCCCN2[C@H](CO)[C@H](c3ccc(-c4ccccc4)cc3)[C@@H]2C1,2.46
CN1C(=O)c2cc(NC(=O)c3ccc(C#N)cc3)ccc2OC[C@H]2O[C@@H](CC(=O)NC3Cc4ccccc4C3)CC[C@@H]21,0.209
O=C(NC1CCCCC1)N1CC(=O)N2[C@H](C1)[C@H](c1ccc(-c3cccc(F)c3)cc1)[C@@H]2CO,-6.25*

# Screening data: PubChem BioAssay, Broad Institute
